From PubChem BioAssay
Active and inactive are the calls of the source. Unless noted, how the calls were made is not given here.

What was measured:
[1] = compound effects on lung adenocarcinoma cell viability – A549, calcein-AM fluorescence, 48 h, basal, profiling panel (AID 1162); conditions: higher = more signal; further: test concentration not given here
[2] = compound effects on differentiated 3T3-L1 adipocyte viability – cell-based, 3T3-L1 adipocytes, calcein-AM fluorescence, 48 h, basal, profiling panel (AID 1163); conditions: 3T3-L1 adipocytes viability, higher = more signal; further: test concentration not given here
[3] = compound effects on hepatocellular carcinoma cell viability – HepG2, calcein-AM fluorescence, 48 h, basal, profiling panel (AID 1164); conditions: higher = more signal; further: test concentration not given here
[4] = compound effects on multiple myeloma cell viability – MM1S, calcein-AM fluorescence, 48 h, basal, profiling panel (AID 1165); conditions: higher = more signal; further: test concentration not given here
[5] = calcein-AM signal in unstimulated myeloma cells – cell-based, calcein-AM fluorescence, 48 h, PK04 Diversity Set, profiling panel (AID 1166); conditions: RPMI8226 myeloma viability, higher = more signal;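 further: cells grown under basal conditions without added stimulus; test concentration not given here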
[6] = JC-1 mitochondrial signal, unstimulated HepG2 cells – cell-based, JC-1 fluorescence, 24 h, 100 nL compound, profiling panel (AID 1167); conditions: HepG2 mitochondrial potential, higher = more signal; further: test concentration not given here
[7] = JC-1 mitochondrial signal, unstimulated adipocytes – cell-based, JC-1 fluorescence, 3T3-L1 adipocytes, 24 h, 100 nL compound, profiling panel (AID 1168); conditions: JC-1 mitochondrial fluorescence, higher = more signal, called active from +8 up or from −8 down; further: test concentration not given here
[8] = JC-1 mitochondrial signal, unstimulated myeloma cells – cell-based, JC-1 fluorescence, RPMI8226, 24 h, 100 nL compound, profiling panel (AID 1169); conditions: JC-1 mitochondrial potential fluorescence, higher = more signal; further: test concentration not given here
[9] = JC-1 mitochondrial signal, unstimulated MM1S myeloma – cell-based, JC-1 fluorescence, 24 h, 100 nL compound, profiling panel (AID 1170); conditions: MM1S mitochondrial potential, higher = more signal; further: test concentration not given here
[10] = resazurin metabolic signal in A549 cells – cell-based, resazurin fluorescence, 24 h, PK04 Diversity Set, profiling panel (AID 1171); conditions: A549 viability, higher = more signal, called active from +8 up or from −8 down; further: test concentration not given here
[11] = resazurin metabolic signal in HepG2 cells – cell-based, resazurin fluorescence, 24 h, PK04 Diversity Set, profiling panel (AID 1172); conditions: HepG2 viability, higher = more signal; further: test concentration not given here
[12] = budding yeast growth changes without added modifier – OD600, strain BY4716, 24 h, basal condition, primary screen (AID 1173); conditions: S. cerevisiae BY4716 growth, OD600, 24 h; higher = more signal, called active from +8 up or from −8 down
[13] = viability profiling in MM1S myeloma cells – cell-based, resazurin fluorescence, basal, 24 h, PK04 Diversity Set, profiling panel (AID 1174); conditions: higher = more signal, called active from +8 up or from −8 down; further: test concentration not given here
[14] = biological target: Dihydroorotate dehydrogenase (quinone), mitochondrial (Plasmodium falciparum (isolate 3D7)) (UniProt Q08210); test: inhibition of P. falciparum DHODH – biochemical, C-terminal His tag, absorbance 600 nm, primary screen (AID 1175); conditions: PfDHODH enzyme, DCIP absorbance 600 nm; higher = more signal, called active from +8 up or from −8 down;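 further: recombinant parasite enzyme with a five histidine tag at its C terminus; test concentration not given here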
[15] = inhibition of PAO1 biofilm formation – strain PAO1, LB-PBS medium, absorbance 600 nm, primary screen (AID 1176); further: test concentration not given here; conditions: P. aeruginosa PAO1 growth/biofilm, A600, 12 h; higher = more signal
[16] = growth modulation of vineyard yeast isolate – strain RM11-1a, OD600, basal, 24 h, primary screen (AID 1177);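 further: cultures grown under basal conditions with no added stressor; test concentration not given here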; conditions: S. cerevisiae RM11-1a growth, OD600, 24 h; higher = more signal, called active from +8 up or from −8 down
[17] = growth of efflux-deficient E. coli DRC39 – strain DRC39, OD650, 24 h, E. coli filamentation inducers, primary screen (AID 1178);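 further: growth measured as culture turbidity by optical density at 650 nm; test concentration not given here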; conditions: E. coli DRC39 acrAB, higher = more signal, called active from +8 up or from −8 down
[18] = growth of efflux-deficient E. coli DRC39 – strain DRC39, OD650, 48 h, E. coli filamentation inducers, primary screen (AID 1179);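 further: screen aims at cell division blockers that make cells filament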; conditions: E. coli DRC39 delta-acrAB growth, higher = more signal, called active from +8 up or from −8 down
[19] = viability profiling in RPMI8226 myeloma cells – cell-based, resazurin fluorescence, basal, 24 h, PK04 Diversity Set, profiling panel (AID 1180); conditions: higher = more signal;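 further: RPMI8826 multiple myeloma cell line at 5000 cells per well; test concentration not given here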
[20] = biological target: E3 ubiquitin-protein ligase XIAP (Homo sapiens) (UniProt P98170); test: small molecules binding XIAP protein – biophysical, small-molecule microarray, fluorescence 635 nm, primary screen (AID 1181); conditions: higher = more signal;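 further: score merges 667 nm emission and signal to noise over triplicate slides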
Sequence of E3 ubiquitin-protein ligase XIAP (Homo sapiens) (P98170 whole entry, looked up): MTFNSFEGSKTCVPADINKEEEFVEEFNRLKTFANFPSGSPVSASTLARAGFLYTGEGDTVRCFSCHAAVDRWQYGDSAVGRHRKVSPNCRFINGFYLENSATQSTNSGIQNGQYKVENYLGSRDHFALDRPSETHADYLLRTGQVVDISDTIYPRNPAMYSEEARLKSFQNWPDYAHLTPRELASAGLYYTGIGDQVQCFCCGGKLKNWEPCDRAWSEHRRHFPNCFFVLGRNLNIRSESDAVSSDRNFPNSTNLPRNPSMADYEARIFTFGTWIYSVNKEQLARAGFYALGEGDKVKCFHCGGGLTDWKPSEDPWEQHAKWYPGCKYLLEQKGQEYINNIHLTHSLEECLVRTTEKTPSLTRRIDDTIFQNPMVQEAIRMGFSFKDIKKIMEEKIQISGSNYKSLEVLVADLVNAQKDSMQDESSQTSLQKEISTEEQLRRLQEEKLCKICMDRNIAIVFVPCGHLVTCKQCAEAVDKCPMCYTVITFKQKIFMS

Sequence of Dihydroorotate dehydrogenase (quinone), mitochondrial (Plasmodium falciparum (isolate 3D7)) (Q08210 whole entry, looked up): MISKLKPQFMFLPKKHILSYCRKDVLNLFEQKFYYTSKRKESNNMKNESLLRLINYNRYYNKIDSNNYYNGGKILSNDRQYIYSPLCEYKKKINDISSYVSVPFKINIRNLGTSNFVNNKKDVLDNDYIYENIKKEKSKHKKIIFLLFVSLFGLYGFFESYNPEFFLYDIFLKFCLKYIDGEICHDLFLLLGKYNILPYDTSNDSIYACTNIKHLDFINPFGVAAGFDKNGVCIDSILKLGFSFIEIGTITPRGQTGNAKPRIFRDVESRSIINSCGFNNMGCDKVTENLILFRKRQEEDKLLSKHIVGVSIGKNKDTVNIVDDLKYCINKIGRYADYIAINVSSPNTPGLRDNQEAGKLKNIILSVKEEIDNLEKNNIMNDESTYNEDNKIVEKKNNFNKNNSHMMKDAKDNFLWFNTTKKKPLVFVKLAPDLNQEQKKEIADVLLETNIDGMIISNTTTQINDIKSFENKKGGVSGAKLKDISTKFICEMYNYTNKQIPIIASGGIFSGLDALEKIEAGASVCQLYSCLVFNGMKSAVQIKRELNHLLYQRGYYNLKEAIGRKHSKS

SMILES	z-score [1]	z-score [2]	z-score [3]	z-score [4]	z-score [5]	z-score [6]	z-score [7]	z-score [8]	z-score [9]	z-score [10]	z-score [11]	z-score [12]	z-score [13]	composite z-score [14]	z-score [15]	z-score [16]	z-score [17]	z-score [18]	z-score [19]	composite z-score [20]
COc1ccc([Si](C)(C)[C@H]2[C@H](CC(=O)N3CCC[C@H]3CO)O[C@@]3(C(=O)N(C)c4ccccc43)[C@@H]2C)cc1	0.183	-0.522	0.233	0.0008	0.143	-1.03	-0.223 (inactive)	0.812	-0.265	-0.394 (inactive)	-0.395	0.264 (inactive)	-0.212 (inactive)	-0.269 (inactive)	1.32 (inactive)	0.554 (inactive)	0.133 (inactive)	-0.0566 (inactive)	-0.418	0.0473
COc1c(C)cc(-c2cc3c(c(CCc4ccccc4)n2)[Si](C(C)C)(C(C)C)O[C@H]3c2ccccc2)cc1C	-0.216	-0.945	0.297	-3.19	-3.11	-2.39	-0.729 (inactive)	-1.04	-1.24	0.453 (inactive)	-0.0275	0.597 (inactive)	0.135 (inactive)	0.0798 (inactive)	0.608 (inactive)	1.42 (inactive)	-0.754 (inactive)	-0.744 (inactive)	-3.7	-0.195
COC(=O)[C@H]1N=C(c2ccc(OCCCO)cc2)O[C@H]1c1ccccc1N=[N+]=[N-]	-0.206	0.323	-0.151	-0.862	-1.44	-0.434	-0.419 (inactive)	-0.739	0.567	-0.15 (inactive)	0.249	-3.93 (inactive)	-0.971 (inactive)	0.556 (inactive)	1.43 (inactive)	0.682 (inactive)	0.584 (inactive)	-0.711 (inactive)	0.464	-0.141
CO[C@H]1O[C@H](CO)[C@@H](OC(=O)CCc2ccccc2)[C@@H]2OC(=O)[C@@H](Cc3ccc4ccccc4c3)C/C=C/C[C@H](Cc3ccc4ccccc4c3)C(=O)O[C@@H]12	1.39	0.284	1.27	-0.52	0.0085	0.111	0.945 (inactive)	0.761	0.0944	-1.39 (inactive)	-0.826	-0.998 (inactive)	-0.333 (inactive)	-1.32 (inactive)	-0.0558 (inactive)	-1.11 (inactive)	0.552 (inactive)	0.9 (inactive)	-0.591	0.0302
C=CCNC(=O)[C@@H]1[C@H]2C(=O)O[C@H](c3ccccc3)[C@H](c3ccccc3)N2[C@H](c2ccc(OCCO)cc2)[C@@]12C(=O)Nc1ccc(C#CCNC(N)=O)cc12	-0.842	0.274	-0.397	0.0041	0.155	-0.921	-0.962 (inactive)	0.672	1.23	0.36 (inactive)	-0.0448	1.23 (inactive)	-0.286 (inactive)	-0.157 (inactive)	1.18 (inactive)	1.06 (inactive)	0.0047 (inactive)	-0.568 (inactive)	0.671	0.129
CC(C)C(=C=CC[C@H](O)c1cccc(OCCO)c1)C[C@H](O)c1ccccn1	1.65	-0.0875	0.731	0.301	0.942	0.807	0.259 (inactive)	0.509	-0.803	1.26 (inactive)	1.91	0.589 (inactive)	0.106 (inactive)	-0.332 (inactive)	0.625 (inactive)	-0.69 (inactive)	1.61 (inactive)	1.5 (inactive)	0.681	0.0436
Cc1ccc(S[C@]2(C(=O)NCc3ccccc3)CC(=O)N(Cc3ccccc3Cl)[C@@H]2c2ccc(CO)cc2)cc1	-0.643	0.9	0.191	0.0218	-1.25	0.0273	-0.537 (inactive)	-0.517	0.666	0.0338 (inactive)	-1.46	-0.288 (inactive)	0.464 (inactive)	0.429 (inactive)	0.338 (inactive)	0.884 (inactive)	-0.545 (inactive)	-0.756 (inactive)	0.335	0.0623
O=C1C2C=CC(C(O)C3CC=CCC3)N(Nc3ccc([N+](=O)[O-])cc3)C2C(=O)N1c1ccccc1 (stereo not given)	-0.562	0.243	-1.55	0.25	-0.738	-1.02	-1.43 (inactive)	-0.374	0.000383	-0.383 (inactive)	-0.681	-0.541 (inactive)	-0.428 (inactive)	0.354 (inactive)	1.29 (inactive)	-0.0935 (inactive)	-0.544 (inactive)	-0.861 (inactive)	-0.617	0.26
COc1ccc(C(=O)Nc2ccc(CN3C(=O)[C@]4(O[C@H](CC(=O)N(CCO)Cc5ccccc5)[C@@H]([Si](C)(C)c5ccc(OC)cc5)[C@@H]4C)c4ccccc43)cc2)cc1	-0.937	1.19	-1.52	-1.92	-2.73	0.353	0.324 (inactive)	-1.02	-0.692	-2.04 (inactive)	-1.18	0.352 (inactive)	-1.94 (inactive)	-0.633 (inactive)	0.671 (inactive)	2.51 (inactive)	-0.225 (inactive)	-0.575 (inactive)	-1.84	-0.209
